“And” between values parts separate entries of the source, which are not always exact repeats. Equal values may be shown once. Where a structure was tested more than once in an assay, its records may differ in their call. The source made the active and inactive calls. How the source made its calls: active means hit-call score of the fitted dose curve at least 0.9, where 1 is the maximum; inactive means score below 0.9.
Experiments:
[1] = ATG_GLI_CIS: Attagene CIS-FACTORIAL HepG2 Assay for human Zinc Finger Protein GLI1 (AID 2282945); settings: HepG2, Attagene cis-factorial reporter mRNA, GLI element; actives raise or lower the signal
Outline: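 Transiently transfected HepG2 cells report endogenous transcription factor activity via cis-element-driven reporter units. After 24 h compound exposure, reporter mRNA was measured by RT-PCR with capillary electrophoresis; bidirectional fitting against DMSO baseline.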

[2] = ATG_GRE_CIS: Attagene CIS-FACTORIAL HepG2 Assay for human Glucocorticoid Response Elements (GRE) (AID 2282947); settings: HepG2 GRE cis-reporter, Attagene multiplex mRNA; actives raise or lower the signal
Outline: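 Fluorescence intensity of reporter-specific cDNA fragments, separated by capillary electrophoresis, provides the signal. Constructs carry cis-regulating promoters in transiently transfected HepG2 liver cells; 24 h incubation; fitting is bidirectional against DMSO.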

[3] = ATG_ISRE_CIS: Attagene CIS-FACTORIAL HepG2 Assay for human Interferon Regulatory Factor 1 (IRF1) binding to an Interferon-Stimulated Response Element (ISRE) (AID 2282948); settings: HepG2 ISRE cis-reporter (Attagene), mRNA transcription readout; actives raise or lower the signal
Outline: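 Uses HepG2 liver cells transfected with cis-regulated reporters and measures mRNA 24 h post-dosing through RT-PCR, primer-extension labelling and capillary electrophoresis, with DMSO as negative control.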

[4] = ATG_M_32_CIS: Attagene CIS-FACTORIAL HepG2 Assay for M32 Transcription Factor (Internal Marker) (AID 2282949); settings: HepG2 Attagene cis-factorial M32 reporter, mRNA; actives raise or lower the signal;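 further: background control marker of the multiplexed CIS panel rather than a real target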
Outline: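 HepG2 human liver cells transiently transfected with cis-promoter-driven multiple reporter transcription units, dosed 24 h. Reporter mRNA quantified by RT-PCR, FAM-labelled primer extension, HpaI digest and capillary electrophoresis; bidirectional fit versus DMSO baseline.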

[5] = ATG_M_06_CIS: Attagene CIS-FACTORIAL HepG2 Assay for M06 Transcription Factor (Internal Marker) (AID 2282950); settings: HepG2 Attagene CIS-FACTORIAL M06 internal marker reporter; actives raise or lower the signal
Outline: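 Internal background marker within multiplexed cis-reporter HepG2 system. Cells transiently transfected, dosed 24 h; reporter mRNA measured by RT-PCR, HpaI digestion and capillary electrophoresis. Bidirectional fit relative to DMSO.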

[6] = target: Hypoxia-inducible factor 1-alpha (Homo sapiens) (UniProt Q16665); test: ATG_HIF1a_CIS: Attagene CIS-FACTORIAL HepG2 Assay for human Hypoxia Inducible Factor 1 (HIF1A) (AID 2282951); settings: HepG2 Attagene cis-factorial HIF1a reporter transcription; actives raise or lower the signal
Sequence of Hypoxia-inducible factor 1-alpha (Homo sapiens) (Q16665 whole entry, looked up, the tested form may be a part): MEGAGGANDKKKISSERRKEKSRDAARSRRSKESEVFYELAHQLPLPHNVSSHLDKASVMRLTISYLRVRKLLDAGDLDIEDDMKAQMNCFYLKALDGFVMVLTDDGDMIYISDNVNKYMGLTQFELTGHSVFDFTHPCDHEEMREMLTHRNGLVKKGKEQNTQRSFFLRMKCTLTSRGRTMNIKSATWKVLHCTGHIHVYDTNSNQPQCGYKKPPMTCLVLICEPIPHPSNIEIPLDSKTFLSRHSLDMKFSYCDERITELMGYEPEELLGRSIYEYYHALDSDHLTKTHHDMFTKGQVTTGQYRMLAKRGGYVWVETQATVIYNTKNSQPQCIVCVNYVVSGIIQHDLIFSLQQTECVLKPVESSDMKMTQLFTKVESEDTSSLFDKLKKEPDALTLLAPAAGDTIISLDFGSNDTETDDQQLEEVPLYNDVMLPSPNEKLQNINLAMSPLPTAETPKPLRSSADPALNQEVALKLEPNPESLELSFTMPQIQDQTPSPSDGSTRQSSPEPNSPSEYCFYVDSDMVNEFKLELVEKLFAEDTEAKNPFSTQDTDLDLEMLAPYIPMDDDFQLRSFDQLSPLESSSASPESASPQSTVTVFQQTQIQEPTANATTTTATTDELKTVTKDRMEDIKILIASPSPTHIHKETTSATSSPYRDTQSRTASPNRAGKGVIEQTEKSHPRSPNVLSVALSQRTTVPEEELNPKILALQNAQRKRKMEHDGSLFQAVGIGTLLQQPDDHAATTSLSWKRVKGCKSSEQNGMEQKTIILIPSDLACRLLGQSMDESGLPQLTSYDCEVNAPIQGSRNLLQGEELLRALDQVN
Outline: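 Transient MRTU transfection of human HepG2 liver cells, 24 h compound treatment, then total RNA isolation, oligo(dT) reverse transcription, PCR amplification, fluorescent labelling and capillary electrophoresis of reporter fragments. Gain or loss relative to DMSO.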

[7] = target: Hepatocyte nuclear factor 6 (Homo sapiens) (UniProt Q9UBC0); test: ATG_HNF6_CIS: Attagene CIS-FACTORIAL HepG2 Assay for human Hepatocyte Nuclear Factor 6 (HNF6) (AID 2282952); settings: HepG2 Attagene cis-factorial HNF6 reporter transcription; actives raise or lower the signal
Sequence of Hepatocyte nuclear factor 6 (Homo sapiens) (Q9UBC0 whole entry, looked up, the tested form may be a part): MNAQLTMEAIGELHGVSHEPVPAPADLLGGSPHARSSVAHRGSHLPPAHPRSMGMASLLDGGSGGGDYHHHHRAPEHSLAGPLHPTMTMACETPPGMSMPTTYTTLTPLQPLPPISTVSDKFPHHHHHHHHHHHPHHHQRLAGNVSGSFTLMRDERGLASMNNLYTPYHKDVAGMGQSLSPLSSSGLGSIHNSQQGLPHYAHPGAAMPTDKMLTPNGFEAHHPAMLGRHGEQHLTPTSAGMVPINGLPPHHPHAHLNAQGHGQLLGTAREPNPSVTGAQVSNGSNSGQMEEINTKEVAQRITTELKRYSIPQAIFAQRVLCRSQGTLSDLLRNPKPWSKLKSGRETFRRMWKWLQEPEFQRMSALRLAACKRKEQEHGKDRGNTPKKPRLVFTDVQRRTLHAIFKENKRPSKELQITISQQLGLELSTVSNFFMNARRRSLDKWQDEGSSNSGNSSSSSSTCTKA
Outline: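 Using cis-element reporters in HepG2 liver cells, the assay tracks endogenous factor-driven transcription 24 h post-dosing. Signal comes from 6-FAM-labelled, HpaI-digested RT-PCR fragments, with gain or loss scored against DMSO.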

[8] = ATG_MRE_CIS: Attagene CIS-FACTORIAL HepG2 Assay for human Metal Responsive Element (MRE) (AID 2282954); settings: HepG2 MRE cis-reporter transcription, Attagene multiplex; actives raise or lower the signal
Outline: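 Measured here is mRNA induction from an MRE cis-element reporter in HepG2 after 24 h, quantified by fluorescence of labelled RT-PCR products on capillary electrophoresis; gain- and loss-of-signal fits use DMSO as baseline.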

[9] = target: Paired box protein Pax-6 (Homo sapiens) (UniProt P26367); test: ATG_Pax6_CIS: Attagene CIS-FACTORIAL HepG2 Assay for human Paired Box 6 (PAX6) (AID 2282956); settings: HepG2 CIS-FACTORIAL PAX6 reporter transcription, RNA readout; actives raise or lower the signal
Sequence of Paired box protein Pax-6 (Homo sapiens) (P26367 whole entry, looked up): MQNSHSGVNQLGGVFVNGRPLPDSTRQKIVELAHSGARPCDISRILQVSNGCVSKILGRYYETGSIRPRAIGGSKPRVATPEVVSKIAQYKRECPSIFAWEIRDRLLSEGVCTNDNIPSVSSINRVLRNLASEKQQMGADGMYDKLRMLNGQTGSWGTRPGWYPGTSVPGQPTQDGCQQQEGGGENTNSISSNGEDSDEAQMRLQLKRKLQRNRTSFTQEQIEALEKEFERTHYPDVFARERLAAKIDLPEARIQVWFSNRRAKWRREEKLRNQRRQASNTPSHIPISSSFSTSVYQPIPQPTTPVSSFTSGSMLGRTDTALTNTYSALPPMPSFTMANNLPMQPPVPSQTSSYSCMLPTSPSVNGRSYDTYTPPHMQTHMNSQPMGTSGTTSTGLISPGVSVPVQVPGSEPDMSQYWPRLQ
Outline: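 DMSO-referenced bidirectional fits of reporter mRNA fluorescence; HepG2 with transient cis-promoter MRTUs, 24 h post-dose, RT-PCR plus capillary electrophoresis detection.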

[10] = ATG_PXRE_CIS: Attagene CIS-FACTORIAL HepG2 Assay for human Pregnane X Receptor Element (PXRE) (AID 2282957); settings: HepG2 Attagene CIS-FACTORIAL PXRE reporter, mRNA; actives raise or lower the signal
Outline: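 Using HepG2 transfected with multiple reporter transcription units, endogenous factor-driven transcription was scored as reporter mRNA after 24 h exposure.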

[11] = ATG_PPRE_CIS: Attagene CIS-FACTORIAL HepG2 Assay for human Peroxisome Proliferator-activated Response Element (PPRE) (AID 2282958); settings: HepG2 PPRE cis-element reporter, Attagene transcription factor profiling; actives raise or lower the signal
Outline: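 HepG2, transient MRTU transfection (cis promoter elements, endogenous TFs). 24 h dosing. RNA → oligo(dT) RT → PCR → 6-FAM primer extension → HpaI digest → CE. Bidirectional fit vs DMSO.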

[12] = ATG_Sox_CIS: Attagene CIS-FACTORIAL HepG2 Assay for human SRY-box transcription factor (SOX) (AID 2282960); settings: HepG2 Attagene cis-factorial SOX reporter, mRNA; actives raise or lower the signal
Outline: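 Endogenous factor activity in human liver HepG2 cells carrying transfected cis-regulated reporter units. RNA taken 24 h post-dose, reverse-transcribed, PCR-amplified and sized by capillary electrophoresis. Gain or loss of signal fitted relative to DMSO.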

[13] = target: Transcription factor Sp1 (Homo sapiens) (UniProt P08047); test: ATG_Sp1_CIS: Attagene CIS-FACTORIAL HepG2 Assay for human Specificity Protein 1 (Sp1) (AID 2282961); settings: HepG2 Sp1 cis-reporter transcription, actives raise or lower the signal
Sequence of Transcription factor Sp1 (Homo sapiens) (P08047 whole entry, looked up): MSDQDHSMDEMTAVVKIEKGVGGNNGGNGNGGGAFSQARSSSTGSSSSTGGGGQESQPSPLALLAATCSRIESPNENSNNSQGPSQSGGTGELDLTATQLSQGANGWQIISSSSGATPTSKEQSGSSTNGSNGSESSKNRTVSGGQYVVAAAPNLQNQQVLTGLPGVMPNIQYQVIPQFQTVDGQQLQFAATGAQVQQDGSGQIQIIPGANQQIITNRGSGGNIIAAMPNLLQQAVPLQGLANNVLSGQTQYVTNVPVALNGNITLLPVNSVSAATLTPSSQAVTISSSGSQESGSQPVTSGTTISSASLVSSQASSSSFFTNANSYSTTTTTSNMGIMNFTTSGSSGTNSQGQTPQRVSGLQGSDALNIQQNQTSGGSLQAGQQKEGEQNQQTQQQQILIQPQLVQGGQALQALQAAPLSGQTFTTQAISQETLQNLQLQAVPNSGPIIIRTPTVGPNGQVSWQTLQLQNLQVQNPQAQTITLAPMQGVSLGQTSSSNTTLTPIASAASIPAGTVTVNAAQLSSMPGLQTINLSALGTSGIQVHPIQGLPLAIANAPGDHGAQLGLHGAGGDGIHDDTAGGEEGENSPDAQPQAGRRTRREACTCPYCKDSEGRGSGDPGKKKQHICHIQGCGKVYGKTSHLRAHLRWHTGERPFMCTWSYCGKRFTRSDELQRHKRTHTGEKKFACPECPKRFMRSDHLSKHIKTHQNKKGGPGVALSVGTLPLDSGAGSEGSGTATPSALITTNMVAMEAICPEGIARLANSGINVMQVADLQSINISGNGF
Outline: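 Transient MRTU-transfected HepG2, 24 h compound exposure. Total RNA → oligo(dT) RT → PCR of reporter → 6-FAM primer extension → HpaI digest → CE. Endpoint fitted both directions vs DMSO.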

[14] = ATG_SREBP_CIS: Attagene CIS-FACTORIAL HepG2 Assay for human Sterol Regulatory Element Binding (SREBP) (AID 2282962); settings: HepG2 Attagene cis-factorial SREBP reporter, mRNA; actives raise or lower the signal
Outline: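 In this cis-format assay, HepG2 liver cells express reporters controlled by promoter elements responsive to native transcription factors. Exposure lasts 24 h; reporter mRNA fluorescence from capillary electrophoresis gives the signal, fitted bidirectionally against DMSO.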

[15] = target: Signal transducer and activator of transcription 3 (Homo sapiens) (UniProt P40763); test: ATG_STAT3_CIS: Attagene CIS-FACTORIAL HepG2 Assay for human Signal Transducer and Activator of Transcription 3 (STAT3) (AID 2282963); settings: HepG2, Attagene cis-factorial STAT3 reporter transcription; actives raise or lower the signal
Sequence of Signal transducer and activator of transcription 3 (Homo sapiens) (P40763 whole entry, looked up, the tested form may be a part): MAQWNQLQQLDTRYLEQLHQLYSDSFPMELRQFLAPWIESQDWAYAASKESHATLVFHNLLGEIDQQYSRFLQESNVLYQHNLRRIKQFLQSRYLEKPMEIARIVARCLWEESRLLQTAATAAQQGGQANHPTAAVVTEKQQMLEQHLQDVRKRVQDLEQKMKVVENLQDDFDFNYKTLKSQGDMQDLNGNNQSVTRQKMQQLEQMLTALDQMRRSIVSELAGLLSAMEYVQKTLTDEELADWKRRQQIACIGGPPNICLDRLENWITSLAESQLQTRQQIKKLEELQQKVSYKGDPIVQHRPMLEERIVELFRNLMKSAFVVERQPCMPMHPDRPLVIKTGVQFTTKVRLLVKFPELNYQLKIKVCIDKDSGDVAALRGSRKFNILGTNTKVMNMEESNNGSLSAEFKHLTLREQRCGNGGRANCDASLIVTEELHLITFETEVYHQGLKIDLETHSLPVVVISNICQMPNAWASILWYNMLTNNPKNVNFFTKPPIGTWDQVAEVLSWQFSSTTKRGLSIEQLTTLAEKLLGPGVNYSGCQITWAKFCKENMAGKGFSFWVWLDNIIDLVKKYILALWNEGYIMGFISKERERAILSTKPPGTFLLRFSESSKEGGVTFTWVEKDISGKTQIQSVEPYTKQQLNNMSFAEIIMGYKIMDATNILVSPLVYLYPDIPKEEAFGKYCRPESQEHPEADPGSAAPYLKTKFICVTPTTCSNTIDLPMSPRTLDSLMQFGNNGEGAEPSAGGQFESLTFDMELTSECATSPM
Outline: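 Fluorescence intensity of 6-FAM-labelled reporter fragments, separated by capillary electrophoresis after RT-PCR, gave the signal. Cells were HepG2 transfected with cis-element reporter units and treated 24 h; fitting was bidirectional relative to DMSO.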

[16] = ATG_TA_CIS: Attagene CIS-FACTORIAL HepG2 Assay for human TA Basal Promoter (AID 2282964); settings: HepG2 Attagene CIS-factorial TA basal promoter reporter; actives raise or lower the signal
Outline: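 HepG2 cells transiently transfected with multiple reporter units under cis promoter elements, reporting endogenous transcription factor activity; this endpoint tracks the TA basal promoter as background control. Reporter mRNA after 24 h dosing measured by RT-PCR/capillary electrophoresis; bidirectional fits versus DMSO.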

[17] = target: Heat shock factor protein 1 (Homo sapiens) (UniProt Q00613); test: ATG_HSE_CIS: Attagene CIS-FACTORIAL HepG2 Assay for human Heat Shock Transcription Factor 1 (HSE) (AID 2282953); settings: HepG2 HSE cis-reporter, Attagene RNA transcription; actives raise or lower the signal
Sequence of Heat shock factor protein 1 (Homo sapiens) (Q00613 whole entry, looked up): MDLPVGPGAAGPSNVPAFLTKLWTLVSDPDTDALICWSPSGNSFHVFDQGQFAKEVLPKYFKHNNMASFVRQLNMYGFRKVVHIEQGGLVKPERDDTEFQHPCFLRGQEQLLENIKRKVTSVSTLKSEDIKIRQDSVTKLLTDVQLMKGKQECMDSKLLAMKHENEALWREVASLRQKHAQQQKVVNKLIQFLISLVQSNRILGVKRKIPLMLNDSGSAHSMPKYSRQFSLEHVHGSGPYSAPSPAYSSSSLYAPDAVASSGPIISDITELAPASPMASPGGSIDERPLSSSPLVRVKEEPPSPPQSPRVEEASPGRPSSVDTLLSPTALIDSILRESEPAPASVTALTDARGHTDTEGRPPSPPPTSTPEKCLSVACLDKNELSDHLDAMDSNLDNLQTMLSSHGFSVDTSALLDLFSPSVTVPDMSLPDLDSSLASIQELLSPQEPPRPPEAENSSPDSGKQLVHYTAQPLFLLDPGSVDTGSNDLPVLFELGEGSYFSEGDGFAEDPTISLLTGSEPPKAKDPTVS
Outline: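 HepG2 cells transfected with cis-promoter reporter units sensing endogenous transcription factor activity; reporter mRNA quantified 24 h post-dose by RT-PCR and capillary electrophoresis of 6-FAM-labelled products. Bidirectional fitting against DMSO.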

[18] = ATG_RORE_CIS: Attagene CIS-FACTORIAL HepG2 Assay for human RAR-related Orphan Receptor Element (RORE) (AID 2282959); settings: HepG2 Attagene cis-factorial RORE reporter, mRNA; actives raise or lower the signal
Outline: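 Transient MRTU transfection of human HepG2 liver cells (FuGene 6); 24 h compound exposure; TriZol RNA, oligo(dT) RT, PCR, FAM labeling, HpaI cut, CE fragment analysis. DMSO = negative control/baseline.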

[19] = ATG_PBREM_CIS: Attagene CIS-FACTORIAL HepG2 Assay for human Phenobarbital-responsive Enhancer Module (PBREM) (AID 2282955); settings: HepG2 PBREM cis-reporter, Attagene multiplexed transcription; actives raise or lower the signal
Outline: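 Endogenous transcription factors in human liver HepG2 cells drive a PBREM cis-element reporter, whose transcript level after 24 h treatment is quantified by RT-PCR with capillary electrophoresis; activity fitted in both directions against DMSO.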

Measured: AC50

O=S(=O)(O)CCCN1CCOCC1
not listed: [17] | [18] | [19]
inactive: all other assays above

CC/C(=C(\c1ccccc1)c1ccc(OCCN(C)C)cc1)c1ccccc1
active: [14] 5.24 µM and 3.71 µM
inactive: [1] | [2] | [3] | [4] | [5] | [6] | [7] | [17] | [9] | [11] | [18] | [12] | [13] | [14] | [15] | [16]

CCOC(=O)CC(C)C
not listed: [10] | [19]
inactive: all other assays above

CC(C)Cc1ccc(C(C)C(=O)O)cc1 (stereo not drawn)
active: [11] 34.4 µM
not listed: [6] | [17]
inactive: all other assays above

CC/C=C\C#N
not listed: [8]
inactive: all other assays above

S=c1[nH][nH]c(=S)s1
not listed: [11] | [14] | [17]
inactive: all other assays above

CCCCN(CCO)CCO
not listed: [8] | [11] | [16] | [19]
inactive: all other assays above

CC(C)Cc1ccccc1
not listed: [8] | [17] | [19]
inactive: all other assays above

Cc1ccncc1
not listed: [9] | [11] | [16] | [19]
inactive: all other assays above

CC/C=C\CCOC(C)OCC (stereo not drawn)
not listed: [9] | [14] | [17]
inactive: all other assays above

NC(=O)c1cnccn1
not listed: [6] | [9] | [19]
inactive: all other assays above

Cc1cc(O)c2c(c1)C(=O)c1cc(O)cc(O)c1C2=O
active: [2] 18.5 µM | [3] 36.2 µM | [8] 18.9 µM | [19] 14.9 µM | [11] 12 µM | [13] 8.81 µM
not listed: [17]
inactive: all other assays above

CC/C=C\CCOC(=O)C(C)C
not listed: [9] | [18] | [19]
inactive: all other assays above

CCCO[Si](OCCC)(OCCC)OCCC
active: [11] 42.2 µM
not listed: [17]
inactive: all other assays above

CC(C)(C)c1cccc(O)c1
active: [10] 11.5 µM
not listed: [9] | [17] | [18] | [19]
inactive: all other assays above

C=COCC1CCC(COC=C)CC1 (stereo not drawn)
not listed: [8] | [9] | [11] | [14] | [17] | [19]
inactive: all other assays above

O=C(O)c1ccc(C(=O)O)c(C(=O)O)c1
not listed: [6]
inactive: all other assays above

C1COCO1
not listed: [3] | [10] | [18]
inactive: all other assays above

From PubChem BioAssay (EPA / NIEHS)
